Most compounds without a hit are left out; they make up all but 22% or so of the library.
CYP2C19 inh: inhibitors of human CYP2C19. P33261. CYP2C19 Supersomes, luciferin-H EGE luminescence, 30 min. inhibition, % at 5 µM. actives 21% (n = 96,000);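 active = CYP2C19 inhibition above a set limit at 5 µM in the primary screen, cut at about 50% in these data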;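 also: plate controls were negative control wells for no effect and 2.5 mM tranylcypromine positive control for full effect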
Measles CPE: protection of cells from measles virus | Measles virus-infected cells, CPE protection, absorbance | protection (pct of control), % at 4 µM | actives 1.5% (n = 140,000); in the data active = protection mostly above about 24%, no sharp cut-off; inactive = mostly below about 26%
CYP2C19 act: increases human CYP2C19 enzyme activity. 96,000 tested, under 10 active. activation factor at 5 µM. recombinant CYP2C19, luciferin-H EGE luminescence; hits give high values; 0 = fully inhibited enzyme, 1 = untreated enzyme;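 active = activation factor of at least 2 at 5 µM in the primary screen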;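 also: 0 = wells with 2.5 mM tranylcypromine and 1 = vehicle-only wells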
CYP2C9 act: increases human cytochrome P450 2C9 activity; activation factor at 5 µM; recombinant CYP2C9, luciferin-H conversion, luminescence; hits give high values; factor 1 = untreated enzyme, 0 = blocked; AID 1024; actives 1.4% (n = 96,000);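 active = activation factor of 2 or more for CYP2C9 at a 5 µM dose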;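 also: 0 = sulfaphenazole-blocked wells and 1 = vehicle-only wells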
Target sequence (P11712 whole entry, looked up): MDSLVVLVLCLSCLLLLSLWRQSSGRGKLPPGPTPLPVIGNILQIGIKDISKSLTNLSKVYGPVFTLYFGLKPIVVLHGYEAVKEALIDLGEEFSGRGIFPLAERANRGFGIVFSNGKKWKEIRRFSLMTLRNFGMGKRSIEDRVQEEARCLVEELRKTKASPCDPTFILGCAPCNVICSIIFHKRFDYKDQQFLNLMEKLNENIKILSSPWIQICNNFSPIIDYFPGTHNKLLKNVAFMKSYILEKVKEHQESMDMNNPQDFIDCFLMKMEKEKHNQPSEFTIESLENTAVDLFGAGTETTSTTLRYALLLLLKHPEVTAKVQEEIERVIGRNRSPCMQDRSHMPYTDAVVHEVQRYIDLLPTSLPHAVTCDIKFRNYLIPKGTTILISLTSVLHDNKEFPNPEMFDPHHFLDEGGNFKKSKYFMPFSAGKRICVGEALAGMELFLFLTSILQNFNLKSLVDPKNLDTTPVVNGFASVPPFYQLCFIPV
CYP2C9 inh: human CYP2C9 inhibition | CYP2C9 Supersomes, luciferin-H conversion, luminescence | inhibition, % at 5 µM | actives 20% (n = 96,000);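 active = blocking of liver enzyme CYP2C9 beyond about 50% at 5 µM, limit read from the data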
* = called active by the depositor.

N/C(=N\OCC(=O)Nc1ccccc1)c1nonc1N was read as Measles CPE 12.
For CC(C)C(NC(=O)c1ccco1)C(=O)NCC(c1ccco1)N(C)C (centres undefined) the results were CYP2C19 inh 1, Measles CPE 23, CYP2C19 act 1, CYP2C9 act 0.9 and CYP2C9 inh 6.
For CCCC(C)NCC(=O)Nc1ccccc1-c1ccccc1 (centres undefined) the results were CYP2C19 inh 65*, Measles CPE 2, CYP2C19 act 0.4, CYP2C9 act 0.6 and CYP2C9 inh 41.
For Fc1cccc(Cl)c1CSc1nnnn1-c1ccc2c(c1)OCO2 the results were CYP2C19 inh 92*, Measles CPE 3, CYP2C19 act 0.1, CYP2C9 act 0.6 and CYP2C9 inh 38.
For C=CCn1c(SCc2ccc(Cl)cc2)nc2cc(C(=O)N3CCC(C(N)=O)CC3)ccc2c1=O the results were Measles CPE 10.
For O=C(CCCOc1ccc(Cl)cc1)NCC1CCCO1 (centres undefined) the results were CYP2C19 inh 9, Measles CPE 2, CYP2C19 act 0.9, CYP2C9 act 1.1 and CYP2C9 inh -8.
Screening C/C(=N/NC(=O)c1ccc(Br)o1)C(C)C returned Measles CPE 16.
Screening COC(=O)COc1ccc(S(=O)(=O)Nc2ccc3c(c2)OCCO3)cc1Cl returned CYP2C19 inh 98*, Measles CPE 3, CYP2C19 act 0, CYP2C9 act 0.1 and CYP2C9 inh 92*.
Cn1c(N)c(C(=O)COC(=O)c2cccc(S(=O)(=O)N3CCCCC3)c2)c(=O)n(C)c1=O was read as Measles CPE 8.
Screening COC(=O)Cc1cc(=O)[nH]c(/N=C(\N)Nc2ccccc2C)n1 returned Measles CPE 10.
For Cc1cccc(OCCOc2ccc(/C=N/NC(=O)Cc3nnc(N)s3)cc2)c1 the results were CYP2C19 inh -4, Measles CPE 9, CYP2C19 act 1, CYP2C9 act 1 and CYP2C9 inh 0.
`Cc1ccc(O)c(Sc2cc(C)ccc2O)c1` gave CYP2C19 inh 97*, Measles CPE 7, CYP2C19 act 0, CYP2C9 act 0 and CYP2C9 inh 96*.
`CCN(CC(=O)NC(=O)NC1CCCCC1)Cc1nc2ccccc2c(=O)[nH]1` gave CYP2C19 inh 27, Measles CPE 7, CYP2C19 act 0.7, CYP2C9 act 0.7 and CYP2C9 inh 33.
For CC(=O)N(C)c1ccc(OCC(O)Cn2c3ccc(Cl)cc3c3cc(Cl)ccc32)cc1 (centres undefined) the results were CYP2C19 inh 31, Measles CPE 6, CYP2C19 act 0.7, CYP2C9 act 0.5 and CYP2C9 inh 54*.
`COc1ccc(CCn2c(N)c(C(=O)NCc3ccco3)c3nc4ccccc4nc32)cc1` gave Measles CPE 2.
For COCCCNC(=O)CN(Cc1ccc(Cl)cc1)S(C)(=O)=O the results were CYP2C19 inh 58*, Measles CPE 6, CYP2C19 act 0.4, CYP2C9 act 1 and CYP2C9 inh -2.
`COc1cc(C2C(C#N)=C(C)NC3=C2C(=O)c2ccccc23)cc(OC)c1OC` (centres undefined) gave CYP2C19 inh 29, Measles CPE 4, CYP2C19 act 0.7, CYP2C9 act 0 and CYP2C9 inh 98*.
Cc1ccc(NC2=C/C(=N\S(=O)(=O)c3cccs3)c3ccccc3C2=O)c(C)c1 was read as Measles CPE 4.
O=[N+]([O-])c1ccc(CSc2nnc(SCc3ccccc3)s2)cc1 was read as Measles CPE 33.
`CCOc1cccc2sc(NC(=O)c3ccc(Br)s3)nc12` gave CYP2C19 inh -7, Measles CPE 5, CYP2C19 act 1.1, CYP2C9 act 0.8 and CYP2C9 inh 24.
`CC(C)CNC(=S)N(Cc1ccco1)Cc1cc2cc3c(cc2[nH]c1=O)OCCO3` gave Measles CPE 7.
Screening COC(=O)c1c(NC(=O)CSc2nnnn2-c2ccccc2)sc2c1CCC(C)C2 (centres undefined) returned CYP2C19 inh 41, Measles CPE 6, CYP2C19 act 0.6, CYP2C9 act 0.3 and CYP2C9 inh 71*.
N#CCn1nnc(-c2ccc3c(c2)OCO3)n1 was read as CYP2C19 inh 67*, Measles CPE 14, CYP2C19 act 0.3, CYP2C9 act 0.8 and CYP2C9 inh 21.
Cc1cccc(C)c1OCC(O)Cn1c2ccccc2c2ccccc21 (centres undefined) was read as CYP2C19 inh 49, Measles CPE 25, CYP2C19 act 0.5, CYP2C9 act 0.2 and CYP2C9 inh 75*.
For CCCCOc1ccc(/C=C/C(=O)Nc2ccc([N+](=O)[O-])cc2C)cc1 the results were Measles CPE 10.
CC(C(=O)OCC(=O)Nc1ccc2c(c1)OCO2)N1C(=O)c2ccccc2C1=O (centres undefined) was read as CYP2C19 inh 74*, CYP2C19 act 0.3, CYP2C9 act 0.3 and CYP2C9 inh 68*.
For C=CCn1c(=O)c2c(C)c(C)sc2n2c(Nc3ccc(OC)cc3)nnc12 the results were CYP2C19 inh 23, Measles CPE 3, CYP2C19 act 0.8, CYP2C9 act 0.1 and CYP2C9 inh 91*.
Screening O=C(Cn1nc(-c2ccccc2F)ccc1=O)Nc1ccc(S(=O)(=O)N2CCCCCC2)cc1 returned Measles CPE 5.
`O=C(c1ccc(Cl)cc1Cl)c1ncc(C(F)(F)F)cc1Cl` gave CYP2C19 inh 53*, Measles CPE 8, CYP2C19 act 0.5, CYP2C9 act 0.8 and CYP2C9 inh 22.
`CCc1nc(NCc2cccnc2)c2oc3ccccc3c2n1` gave CYP2C19 inh 92*, Measles CPE 13, CYP2C19 act 0.1, CYP2C9 act 0.4 and CYP2C9 inh 58*.
`Cc1ccc2[nH]c3c(c2c1)CN(C(=O)CN1c2ccc(F)cc2CCC1C)CC3` (centres undefined) gave CYP2C19 inh 29, Measles CPE 2, CYP2C19 act 0.7, CYP2C9 act 0.5 and CYP2C9 inh 46.
`Cc1ccsc1-c1nc(C(N)=O)c2[nH]c(=O)n(-c3ccc(Cl)cc3)c2n1` gave Measles CPE 6.
O=C(CCCO)CCCCCCCCC[C@H]1N[C@H](CO)[C@@H](O)[C@@H]1O was read as Measles CPE 7.
For Cc1ccc(N(CC(=O)Nc2ccccc2-c2ccccc2)S(=O)(=O)c2ccccc2)cc1 the results were CYP2C19 inh 55*, Measles CPE 3, CYP2C19 act 0.5, CYP2C9 act 0.4 and CYP2C9 inh 60*.
